From PMC5515408, “Sequence-specific DNA binding by MYC/MAX to low-affinity non-E-box motifs” come the findings set out here.

Whole data set: some 5,000 sequences, median “log2 normalized fluorescence” near 0.089, cut for the highest 2% near 0.81. The entries come from a sample that favours the highest values as a whole.

MYC (p64);MAX (p21), in MYC:MAX, sequence (P01106 16-454, chain 1 of 2): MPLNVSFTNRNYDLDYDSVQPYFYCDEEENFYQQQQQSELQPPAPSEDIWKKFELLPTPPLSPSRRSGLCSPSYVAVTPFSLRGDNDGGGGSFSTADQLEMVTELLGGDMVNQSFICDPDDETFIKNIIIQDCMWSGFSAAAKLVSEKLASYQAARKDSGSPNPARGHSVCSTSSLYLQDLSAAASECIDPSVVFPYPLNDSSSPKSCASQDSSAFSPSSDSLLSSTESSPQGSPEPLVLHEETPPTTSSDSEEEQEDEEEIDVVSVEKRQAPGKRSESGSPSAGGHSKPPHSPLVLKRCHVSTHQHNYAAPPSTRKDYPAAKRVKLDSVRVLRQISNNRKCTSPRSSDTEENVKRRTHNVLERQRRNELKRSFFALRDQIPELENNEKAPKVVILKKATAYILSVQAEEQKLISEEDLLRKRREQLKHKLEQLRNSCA
MYC (p64);MAX (p21), in MYC:MAX, sequence (P61244 other isoform, or with tags, fused parts or gaps |, chain 2 of 2): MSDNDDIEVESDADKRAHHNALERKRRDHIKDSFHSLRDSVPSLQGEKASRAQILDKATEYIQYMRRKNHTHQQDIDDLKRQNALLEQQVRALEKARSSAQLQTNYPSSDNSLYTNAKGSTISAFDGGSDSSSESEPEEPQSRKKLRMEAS

The test has as its target MYC (p64);MAX (p21), in MYC:MAX (human;human, UniProt P01106-1;P61244-2 1-439;1-151, |). The test is described as follows: protein-binding microarray (anti-MAX antibody); PBM: 15 mM Tris-HCl pH 7.5, 100 mM KCl, 0.075% NP40, 7.5 mM beta-mercaptoethanol, 375 ng/ul BSA, 8 ng/ul poly(dA-dT):(dA-dT), 550 ng complex, 60 min, room tempe; high values mean tight binding. To be noted: protein: recombinant;recombinant; tags: 6xHis;6xHis; copies: 1;1; label: 3' end of printed strand (linker) attached to glass slide; dsDNA, one strand shown. In outline:
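Binding is reported as log2 normalized fluorescence. Recombinant His-tagged human MYC:MAX or MAX:MAX dimers expressed in E. coli (550 ng) were incubated with a custom Agilent glass array for 60 min at room temperature in Tris-KCl buffer, pH 7.5, containing NP40, BSA and poly(dA-dT) competitor. The array carried ~5000 unique 12-nt sequences, each spotted in triplicate and made double-stranded by primer extension, and bound protein was detected with anti-MAX and secondary antibodies and scanned at 543 nm.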
For the sequence “CCGGCTGACACGTGACGTTAATAGCTAAGATTACTATATCGACG”, the binding signal was 0.654 log2 normalized fluorescence.
With “CCGGCTCACACGTGTTATTAATAGCTAAGATTACTATATCGACG” the figure was 0.827 log2 normalized fluorescence; with “CCGGCTGGGGCGTGGTATTAATAGCTAAGATTACTATATCGACG”, 0.471 log2 normalized fluorescence.
In the case of “CCGGCTGACACGTGAGGTTAATAGCTAAGATTACTATATCGACG”, the binding signal was 0.702 log2 normalized fluorescence.
As for “CCGGCTGATAAGGTGTATTAATAGCTAAGATTACTATATCGACG”, the figure is 0.0319 log2 normalized fluorescence.
With “CCGGCTGCCACGTGATATTAATAGCTAAGATTACTATATCGACG” the figure was 0.881 log2 normalized fluorescence; with “CCGGCTGAAGGCCCGTATTAATAGCTAAGATTACTATATCGACG”, 0.0982 log2 normalized fluorescence.
As for “CCGGCGTATACGTGGTATTAATAGCTAAGATTACTATATCGACG”, the binding signal is 0.202 log2 normalized fluorescence.
With “CCGGCTGAGAGTACGTATTAATAGCTAAGATTACTATATCGACG” the figure was 0.142 log2 normalized fluorescence; with “CCGGCGTACACGTGGTATTAATAGCTAAGATTACTATATCGACG”, 0.671 log2 normalized fluorescence; with “CCGGCTAACACGTGGAATTAATAGCTAAGATTACTATATCGACG”, 0.812 log2 normalized fluorescence.
As for “CCGGCTGAGGTAATGTATTAATAGCTAAGATTACTATATCGACG”, the figure is 0.138 log2 normalized fluorescence.
Turning to “CCGGCTGAAACTGAGTATTAATAGCTAAGATTACTATATCGACG”, the binding signal is 0.00205 log2 normalized fluorescence.
With “CCGGCTATCACGTGGGATTAATAGCTAAGATTACTATATCGACG” the figure was 0.804 log2 normalized fluorescence; with “CCGGCTGACACGTGTTCTTAATAGCTAAGATTACTATATCGACG”, 0.738 log2 normalized fluorescence; with “CCGGCACACACGTGGTATTAATAGCTAAGATTACTATATCGACG”, 0.804 log2 normalized fluorescence.
As to “CCGGCTGCGACGTGGTATTAATAGCTAAGATTACTATATCGACG”, the binding signal is 0.41 log2 normalized fluorescence.
As for “CCGGCTGACACGTGGTGTTAATAGCTAAGATTACTATATCGACG”, the figure is 0.534 log2 normalized fluorescence; as for “CCGGCTTACACGTGGTCTTAATAGCTAAGATTACTATATCGACG”, 0.679 log2 normalized fluorescence; as for “CCGGCTGAAGACCTGTATTAATAGCTAAGATTACTATATCGACG”, 0.0334 log2 normalized fluorescence.
With “CCGGCTCACGATGGGGCTTAATAGCTAAGATTACTATATCGACG”, the binding signal was 0.398 log2 normalized fluorescence.
With “CCGGCTTACACATGCTATTAATAGCTAAGATTACTATATCGACG” the figure was 0.812 log2 normalized fluorescence; with “CCGGCGCACACGTGCTATTAATAGCTAAGATTACTATATCGACG”, 0.875 log2 normalized fluorescence.
As for “CCGGCAGACACGCGGTCTTAATAGCTAAGATTACTATATCGACG”, the figure is 0.8 log2 normalized fluorescence.
Turning to “CCGGCTGAGTTTCCGTATTAATAGCTAAGATTACTATATCGACG”, the binding signal was -0.0243 log2 normalized fluorescence.
As for “CCGGCAGCCACGTTGTATTAATAGCTAAGATTACTATATCGACG”, the figure is 0.643 log2 normalized fluorescence.
With “CCGGCCGACACGCGGTATTAATAGCTAAGATTACTATATCGACG” the figure was 0.697 log2 normalized fluorescence.
As for “CCGGCTGAACCAACGTATTAATAGCTAAGATTACTATATCGACG”, the figure is 0.302 log2 normalized fluorescence; as for “CCGGCTGAAACATCGTATTAATAGCTAAGATTACTATATCGACG”, 0.226 log2 normalized fluorescence.
Take “CCGGCCCGCACGTGGTATTAATAGCTAAGATTACTATATCGACG”: the binding signal is 0.749 log2 normalized fluorescence.
